Screening data deposited in PubChem by several laboratories.
Shown are actives, neighbours in structure and some others; about 2.7% of the full set was active somewhere.
TMEM16A act – activators or potentiators of mouse TMEM16A chloride channel | AID 623877 | Q8BHY3 | B-score at 10 µM | hit rate 0.3% among 340,000 | HEK293 TMEM16A/YFP-H148Q/I152L, iodide quench fluorescence; active compounds read low;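 active means fluorescence-ratio B-score plate-corrected deviation score at least 3 library SD below zero, with starting fluorescence score within 5 deviations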;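 further: channel opened by trigger with iodide after compound preincubation; score built on the fluorescence ratio of max minus min over baseline; more negative score means more quench and so TMEM16A activation or potentiation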
PP1 counter – blocks human PP1-alpha phosphatase, a PP5 counter-screen. hit rate 0.9% among 320,000. purified PP1alpha, OMFP fluorescence. inhibition, % at 6.7 µM. P62136. AID 2235;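 active means inhibition above the mean inhibition of all tested compounds plus 3 SD, computed separately for each screening campaign, cut at about 15% in these data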
FID counter – displaces DNA intercalator in HCV helicase counter-screen. inhibition, % at 7.9 µM. DNA fluorescent intercalator displacement, fluorescence. hit rate 0.17% among 290,000; in the data active means inhibition above about 37%;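 further: higher means more ethidium bromide displaced from hairpin DNA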
PP5 inh – blocks human protein phosphatase 5 activity; purified PP5c, OMFP substrate fluorescence; P53041; inhibition, % at 6.7 µM; AID 1987; hit rate 0.18% among 320,000;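 active means inhibition above the campaign's mean inhibition across all tested compounds plus 3 SD, cut at about 9.5% in these data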
PREPL inhibitor – inhibitors of human prolyl oligopeptidase-like enzyme PREPL; Q4J6C6; recombinant PREPL, fluorescence polarization activity-based probe; inhibition, % at 5.96 µM; hit rate 0.68% among 320,000; AID 2751; in the data active means inhibition above about 43%
Target sequence (Q4J6C6 whole entry, looked up): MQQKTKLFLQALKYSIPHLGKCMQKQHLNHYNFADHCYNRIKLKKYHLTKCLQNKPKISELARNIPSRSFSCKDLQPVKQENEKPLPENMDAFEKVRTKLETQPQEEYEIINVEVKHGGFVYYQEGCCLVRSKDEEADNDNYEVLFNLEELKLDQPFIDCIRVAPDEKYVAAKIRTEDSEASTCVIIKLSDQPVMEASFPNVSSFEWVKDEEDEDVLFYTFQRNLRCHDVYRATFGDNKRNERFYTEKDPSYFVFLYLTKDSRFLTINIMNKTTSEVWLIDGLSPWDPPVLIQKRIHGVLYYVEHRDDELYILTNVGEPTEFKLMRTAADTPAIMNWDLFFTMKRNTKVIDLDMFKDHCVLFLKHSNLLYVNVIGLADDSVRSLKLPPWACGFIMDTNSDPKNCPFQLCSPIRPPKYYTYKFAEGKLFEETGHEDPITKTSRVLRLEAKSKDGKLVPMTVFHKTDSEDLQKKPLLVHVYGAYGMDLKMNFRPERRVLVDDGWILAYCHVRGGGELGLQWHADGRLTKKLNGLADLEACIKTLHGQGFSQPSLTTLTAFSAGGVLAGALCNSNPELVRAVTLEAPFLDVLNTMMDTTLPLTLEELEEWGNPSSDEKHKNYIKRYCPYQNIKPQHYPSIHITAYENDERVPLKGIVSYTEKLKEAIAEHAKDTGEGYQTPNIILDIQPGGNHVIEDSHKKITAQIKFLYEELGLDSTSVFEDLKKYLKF
TMEM16A inh – mouse TMEM16A channel inhibition, primary screen; Q8BHY3; HEK293 TMEM16A/YFP iodide influx fluorescence, ionomycin; normalized B-score (activity score, 25-100; higher = stronger inhibition) at 10 µM; hit rate 1.2% among 310,000;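 active means ratio plate-corrected score three or more library SD toward inhibition, starting fluorescence score within five deviations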;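 further: score derived from kinetic fluorescence span divided by baseline fluorescence per well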
PP1 inh confirm – confirmation of human PP1 phosphatase inhibitors. AID 2358. inhibition, % at 6.7 µM. purified PP1alpha, OMFP substrate fluorescence. shares compounds with PP1 counter. hit rate 52% among 1,900;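 active means mean PP1 inhibition above a set limit taken from the earlier primary screen, cut at about 15% in these data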
PP5 counter – PP5 phosphatase inhibition, counter-screen for PP1 inhibitors; hit rate 4% among 1,900; AID 2360; purified PP5c, OMFP fluorescence; inhibition, % at 6.7 µM; shares compounds with PP1 counter;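 active means mean PP5 inhibition over triplicate wells above about 9.5% taken from the earlier PP1 screen, limit read from the data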
Hits are given with their value; n = inactive; x = no result shown.

SMILES	TMEM16A act	PP1 counter	FID counter	PP5 inh	PREPL inhibitor	TMEM16A inh	PP1 inh confirm	PP5 counter
Cc1ccc(S(=O)(=O)N2CCN(C(=O)CN3CCOCC3)C2c2ccccc2)cc1 (stereo unspecified)	n	n	n	n	n	n	x	x
CCn1c(CSc2nc3ccccc3s2)nnc1SCC(=O)c1ccc(Cl)cc1	n	22	n	n	n	n	n	n
CCN(CC(=O)Nc1c(F)cccc1F)C(=O)/C=C/c1ccc2ccccc2n1	n	22	x	n	n	n	n	n
CN(C(=O)CSc1nncn1C)C1CCCN(Cc2ccccc2F)C1 (stereo unspecified)	n	n	n	n	n	n	x	x
O=C(Cc1ccccc1)N/N=C/c1ccccc1OCc1ccc(Cl)cc1	n	21	n	n	n	n	n	n
COc1ccc(CCNS(=O)(=O)c2ccc(Cl)cc2)cc1OC	n	n	n	n	n	n	x	x
CCOc1ccc(C(=O)NC2CCN(C(=O)Nc3ccc(F)cc3)CC2)cc1	n	n	n	n	n	n	x	x
CCCCCCCCCCCCCCCC[n+]1ccc(C(N)=O)cc1	n	41	n	n	n	n	25	n
COc1cccc(CNC(=O)CN2C(=O)NC(c3ccccc3)(c3ccccc3)C2=O)c1	n	x	x	x	x	x	x	x
O=C1Cc2c([nH]c3ccc([N+](=O)[O-])cc23)-c2ccccc2N1	n	x	x	x	x	x	x	x
Oc1c(C(Nc2ccccn2)c2ccccn2)ccc2cccnc12 (stereo unspecified)	n	72	n	n	n	n	76	n
CC(C)NC(=O)NC(=O)CSc1nnc(COc2ccccc2F)n1C(C)C1CC2CCC1C2 (stereo unspecified)	n	21	n	10	n	n	n	n
CCn1c(=O)cc(SCC(=O)N2CCOCC2)c2ccccc21	n	n	n	n	n	n	x	x
CC(CC(=O)Nc1ccc(C(N)=O)cc1)c1ccccc1 (stereo unspecified)	n	n	n	n	n	n	x	x
O=C1NC(=S)S/C1=C\c1cccc([N+](=O)[O-])c1	n	x	x	x	x	x	x	x
Cc1ccc(-n2c(C)cc(-c3csc(N)n3)c2C)cc1	n	19	n	n	n	n	n	n
Cc1ccc(Cn2nnc3c(=O)[nH]c(C4CCN(S(=O)(=O)c5ccc(C)cc5)CC4)nc32)cc1	n	n	n	n	n	n	x	x
COc1cc2ccccc2cc1C(=O)Nc1ccc2oc(=O)ccc2c1	n	24	n	n	n	n	n	n
CCC(C)(C)NC(=O)C(c1cccn1C)N(Cc1ccc(OC)cc1)C(=O)Cn1nnc2ccccc21 (stereo unspecified)	n	30	n	n	n	n	25	n
Cc1n[nH]c(=S)n1/N=C/c1ccc(-c2ccc(Cl)cc2)o1	n	n	x	n	n	n	x	x
C#CCOCCOCCOCCNc1nc(N2CCN(C(=O)CCCCCCCCCCNC(=O)[C@@H](CCC(=O)O)n3cc(CCCCCN)nn3)CC2)nc(N2CCN(C(=O)CCCCCCCCCCNC(=O)[C@H](CO)n3cc(CCCSC)nn3)CC2)n1	n	n	x	n	n	n	x	x
COc1ccc(OC)c(C2CC(=O)C(C)C(c3cc(OC)ccc3OC)N2)c1 (stereo unspecified)	n	n	n	n	n	n	x	x
CC(OC(=O)CSCC(=O)Nc1ccc(Cl)cc1)C(=O)N(C)Cc1ccccc1 (stereo unspecified)	n	x	x	x	x	x	x	x
O=c1cc(-c2c(O)c3ccccc3n(Cc3ccccc3)c2=O)[nH][nH]1	n	29	n	n	n	n	n	n
COc1ccc(/C=C2\SC(=S)N(CCCC(=O)NNC(=O)c3ccccc3O)C2=O)cc1	n	n	n	n	n	n	x	x
SMILES	TMEM16A act	PP1 counter	FID counter	PP5 inh	PREPL inhibitor	TMEM16A inh	PP1 inh confirm	PP5 counter
Cc1ccc(C2=NN(C(=O)CCC(=O)O)C(c3cn(-c4ccccc4)nc3-c3ccc(C)cc3)C2)cc1 (stereo unspecified)	n	20	n	n	n	n	23	n
COc1ccc(C2=NN(c3ccccc3)C(c3cn(CCC(=O)O)nc3-c3ccccc3)C2)cc1 (stereo unspecified)	n	24	n	n	n	n	n	n
O=C(c1ccc(Cl)c(Cl)c1)N1CCC(=O)N(C(COCc2cccc(Cl)c2)Cc2ccccc2)CC1 (stereo unspecified)	n	20	n	n	n	n	n	n
COC(=O)[C@@H](Cc1ccccc1)NC(=O)NCCc1ccc(OC)c(OC)c1	n	n	n	n	n	n	x	x
CSc1ncnc2[nH]ccc12	n	x	x	x	x	x	x	x
CCN1CCN(Cc2ccc(NC(=O)c3cc(NC(=O)c4cncc(-c5ccc(C#N)cc5)c4)cc(OC)c3)cc2C(F)(F)F)CC1	n	51	x	n	n	n	n	n
COc1cc(/C=C/C(=O)Nc2nc3ccc(S(=O)(=O)NC(C)C)cc3s2)cc(OC)c1OC	n	25	n	n	n	n	32	n
COc1cc(/C=C2\N=C(c3ccccc3)OC2=O)ccc1OCc1c(C)no[n+]1[O-]	n	n	n	n	n	n	x	x
Oc1ccccc1C(Nc1nccs1)c1ccc2cccnc2c1O (stereo unspecified)	n	23	n	n	n	n	20	n
O=C(CN1C(=O)/C(=C\C=C\c2ccccc2)SC1=S)Nc1ccc(F)cc1	n	23	n	n	n	n	n	n
Cc1ccc(-c2csc(/C(C#N)=C/Nc3ccc4c(c3)OCCO4)n2)cc1	n	n	n	n	n	n	x	x
Cc1cc(C(C)(C)CC(C)(C)C)ccc1OCCOCC[N+](C)(C)Cc1ccccc1	n	30	x	n	n	100	n	n
CC(C1CC2CCC1C2)n1c(COc2ccccc2F)nnc1SCC(N)=O (stereo unspecified)	n	n	n	n	n	n	x	x
Cc1cc(NCc2ccccn2)n2ncc(-c3ccccc3)c2n1	n	n	n	n	n	n	x	x
NC(=O)c1ccsc1NC(=O)COC(=O)c1nc(Cl)ccc1Cl	n	45	x	n	n	n	n	n
C=CCN(CC=C)S(=O)(=O)c1ccc(C(=O)Nc2nnc(CSC)o2)cc1	n	22	n	n	n	n	19	n
CCOC(=O)c1c(C)[nH]c(C(=O)OCC(=O)N(C)CC(=O)Nc2ccccc2Cl)c1C	n	n	x	n	n	n	x	x
COc1cc(CN(C2CCCCC2)S(=O)(=O)c2ccc(S(=O)(=O)N(C)C3CCCCC3)cc2)cc(OC)c1OC	n	19	n	n	n	n	n	n
CC1(C)CC2CC(C)(CN2S(=O)(=O)c2cccc(C(N)=O)c2)C1 (stereo unspecified)	n	n	x	n	n	x	x	x
O=C(Nc1cccc(C(F)(F)F)c1)c1ccc2nc(-c3ccco3)c(-c3ccco3)nc2c1	n	32	n	n	n	n	n	n
CCC(CC)c1nnc(NC(=O)CCc2ccccc2OC)s1	n	n	n	n	n	n	x	x
O=C(Nc1ccccc1)C(Cc1ccccc1)c1ccccc1 (stereo unspecified)	n	x	x	x	x	x	x	x
COc1ccccc1CNC(=O)C(=O)NCC1OCCCN1S(=O)(=O)c1ccc(F)cc1C (stereo unspecified)	n	n	n	n	n	n	x	x
